# From PubChem BioAssay (NCI)
# This is part of a sample that, as a whole, favours compounds with a hit. Of some 79,000 tested, about 15% had one in any assay. A number with no mark means an inactive call. Activity calls are given as the source filed them. No stated cut-off is given here; in the data, active means growth inhibition above about 70%; inactive means the rest.
# Assays:
# [1] = NCI Yeast Anticancer Drug Screen. Data for the rad50 strain (AID 155);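 further: 0% = growth of vehicle-only cultures of the same strain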; settings: S. cerevisiae rad50 strain growth inhibition, hits give high values
# Method in brief: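 Relative growth inhibition (compound vs vehicle) was measured in yeast with a defined repair-gene alteration.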
# [2] = NCI Yeast Anticancer Drug Screen. Data for the mec2-1 strain (AID 157); settings: S. cerevisiae mec2-1 strain, hits give high values
# Method in brief: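 Growth inhibition is read against vehicle-treated controls after compound exposure of the mec2-1 yeast strain, which is defective in DNA damage repair or cell cycle control.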
# [3] = NCI Yeast Anticancer Drug Screen. Data for the sgs1 mgt1 strain (AID 161);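 further: 0% = growth of cultures given vehicle only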; settings: S. cerevisiae sgs1 mgt1 strain, hits give high values
# Method in brief: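 Percent growth inhibition was derived by comparing compound-exposed mutant yeast with vehicle-exposed cultures. The strain carries alterations in DNA damage repair.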
# [4] = NCI Yeast Anticancer Drug Screen. Data for the cln2 rad14 strain (AID 165);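 further: 0% = growth equal to vehicle treated cultures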; settings: S. cerevisiae cln2 rad14 strain, hits give high values
# Method in brief: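 Growth inhibition, relative to vehicle-treated controls, is the read-out. The test organism is a yeast strain with defined genetic alterations, cln2 rad14.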
# [5] = NCI Yeast Anticancer Drug Screen. Data for the bub3 strain (AID 167); settings: S. cerevisiae bub3 mutant strain, hits give high values
# Method in brief: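 Screening used yeast with an engineered genetic alteration affecting cell cycle control. Compound-exposed cultures were compared with vehicle cultures, and reduced growth was taken as inhibition.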
# [6] = NCI Yeast Anticancer Drug Screen. Data for the mlh1 rad18 strain (AID 175); settings: S. cerevisiae mlh1 rad18 strain growth inhibition, hits give high values
# Method in brief: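 Cells of a genetically altered yeast strain, deficient in DNA damage repair, were treated with compound. Their growth was then compared with that of vehicle-treated cultures to give inhibition.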
# [7] = at 5.0 µM (retest, dose inferred, filed as 0.5)
# [8] = at 50.0 µM (retest, dose inferred, filed as 5.0)
Structure (SMILES),"growth inhibition [1, 7]","growth inhibition [1, 8]",growth inhibition ([1]; at 50.0 µM),"growth inhibition [2, 7]","growth inhibition [2, 8]",growth inhibition ([2]; at 50.0 µM),"growth inhibition [3, 7]","growth inhibition [3, 8]",growth inhibition ([3]; at 50.0 µM),"growth inhibition [4, 7]","growth inhibition [4, 8]",growth inhibition ([4]; at 50.0 µM),"growth inhibition [5, 7]","growth inhibition [5, 8]",growth inhibition ([5]; at 50.0 µM),"growth inhibition [6, 7]","growth inhibition [6, 8]",growth inhibition ([6]; at 50.0 µM)
Nc1ccc2c(c1)[nH]c(=O)c1c(Cl)cccc12,-108%,47%,84.5% (active),-41%,-26%,41%,-58%,-33%,21.4%,-46%,-39%,48.5%,-50%,-42%,4.8%,-87%,-45%,55.5%
Oc1ccc2ccccc2c1I,41%,75% (active),91.2% (active),42%,75% (active),92.7% (active),97% (active),99% (active),93% (active),79% (active),99% (active),92.6% (active),96% (active),98% (active),91.7% (active),32%,55%,90.8% (active)
COC(=O)C1(Cc2ccccc2C)Cc2ccc(C)cc2C1=O (stereo not given),-1%,22%,49.3%,-2%,28%,25.9%,13%,47%,64.9%,-3%,4%,31.8%,9%,71% (active),64.3%,-2%,30%,65.9%
CC(=O)NC1CCCCC1c1ccc(C2CCCCC2NC(C)=O)cc1 (stereo not given),-8%,3%,-11.9%,-8%,9%,-9.3%,-4%,19%,5.3%,-69%,-6%,66.8%,-4%,1%,-2.45%,3%,3%,1.9%
CCN(CC)C(=O)C(C)OC(C)=O (stereo not given),-1%,0%,-21.4%,2%,1%,17.6%,2%,-1%,-11.8%,-2%,-3%,-16%,2%,-5%,8.7%,1%,3%,27.1%
CC(c1ccccc1)n1c2ccccc2c2c(N)ncnc21 (stereo not given),6%,100% (active),78.4% (active),-11%,100% (active),86.8% (active),23%,100% (active),89.5% (active),-4%,100% (active),90.8% (active),13%,100% (active),90.3% (active),32%,99% (active),91.9% (active)
O=C(c1ccccc1)c1ccc(Cl)cc1,-1%,-16%,66.2%,-3%,-5%,37.4%,2%,4%,74.2% (active),1%,2%,-3%,-42%,0%,73.8% (active),1%,2%,81.5% (active)
Oc1c(Br)ccc2c(O)c(Br)ccc12,42%,93% (active),89.7% (active),51%,94% (active),91% (active),36%,98% (active),92.5% (active),57%,98% (active),90.5% (active),53%,97% (active),90.8% (active),31%,88% (active),89.4% (active)
O/N=C1/C(=C/c2ccc(Cl)c(Cl)c2)CCCC1C(NO)c1ccc(Cl)c(Cl)c1 (stereo not given),17%,96% (active),64%,-1%,98% (active),1.9%,2%,96% (active),25.2%,-6%,97% (active),-14.8%,-1%,96% (active),21.6%,1%,97% (active),79% (active)
O=c1[nH]c2c([N+](=O)[O-])cc(Cl)cc2nc1/C=C(\O)c1cccc2ccccc12,0%,86% (active),77% (active),10%,75% (active),62.2%,-10%,81% (active),89.5% (active),-1%,87% (active),82.4% (active),-3%,88% (active),71.5% (active),-7%,85% (active),72.2% (active)
CC(C)COC(=O)C1C2C=CC(CC2)C1C(=O)OCC(C)C (stereo not given),-13%,30%,30.1%,-4%,79% (active),18%,-1%,19%,29.6%,-11%,55%,4.6%,0%,82% (active),40.5%,-3%,86% (active),46.5%
CC1=C(Br)S(=O)(=O)N(c2ccccc2)C(CBr)=C1Br,57%,95% (active),19.8%,41%,97% (active),18.1%,81% (active),99% (active),16.9%,26%,95% (active),5.05%,53%,96% (active),27.7%,70% (active),93% (active),50.1%
O=C(Nc1ccc(Cl)cc1)Nc1nnc2nc(C(C(=O)/C=C/c3ccccc3)c3nc4nnc(NC(=O)Nc5ccc(Cl)cc5)n4[nH]c3=O)c(=O)[nH]n12,-8%,11%,48.5%,-7%,-3%,48%,4%,2%,46.6%,-8%,2%,28.6%,-11%,7%,39.5%,-6%,8%,63.2%
C=C1C(=O)O[C@@H]2C[C@]3(C)CC[C@]4(C)[C@H](CC[C@@H]5[C@@]6(C)CCC(=O)C(C)(C)[C@@H]6CC[C@]54C)[C@H]3[C@H]12,3%,4%,-14.1%,18%,24%,-16.9%,5%,11%,-9.1%,-3%,-1%,6.1%,4%,-1%,-10.7%,-2%,4%,-18.9%
O=C1c2ccccc2C(=O)N1/N=C\c1ccccc1[N+](=O)[O-],1%,75% (active),89% (active),-2%,41%,4.9%,3%,96% (active),-3.8%,-5%,32%,-29.1%,-3%,85% (active),3.75%,-3%,93% (active),0.5%
Cc1ccc(C2(O)CCN(Cc3ccccc3)CC2)cc1,30%,85% (active),56.5%,39%,99% (active),8.3%,47%,72% (active),70% (active),75% (active),89% (active),61.8%,64%,81% (active),41%,37%,98% (active),47%
CCCCC#CCOC(=O)c1cc([N+](=O)[O-])cc([N+](=O)[O-])c1,97% (active),99% (active),99.2% (active),99% (active),100% (active),98.5% (active),99% (active),99% (active),99.8% (active),67%,99% (active),99.3% (active),96% (active),100% (active),99.3% (active),98% (active),99% (active),98.8% (active)
CN(C)CCOC(=O)c1ccccc1,3%,88% (active),49.4%,-6%,42%,22.4%,-2%,60%,24%,0%,81% (active),27.1%,-7%,71% (active),37.2%,2%,78% (active),42.2%
O=[N+]([O-])c1ccc(NS(=O)(=O)c2ccc(Cl)c(Cl)c2Cl)c([N+](=O)[O-])c1,22%,18%,78.2% (active),24%,21%,42.1%,31%,38%,81% (active),16%,25%,45.1%,11%,10%,7.15%,22%,20%,75.2% (active)
COC(=O)Cc1cn[nH]c1C(=O)OC,-147%,8%,9.2%,-51%,-45%,0.7%,-65%,-48%,1.7%,-66%,-52%,29.6%,-68%,-54%,-15.2%,-117%,-94%,9.75%
